Source: PubChem (National Center for Advancing Translational Sciences (NCATS))
ELG1 genotox: qHTS screen for small molecules that induce genotoxicity in human embryonic kidney (HEK293T) cells expressing luciferase-tagged ELG1; HEK293T ELG1-luciferase reporter, luminescence, 16 h; Potency, µM (doses to about 46 µM), for the others: top-dose activity change, positive = activation, most hits filed as activators; 330,000 tested, 1.3% active; AID 504466, 2011; also: % of control where 0% means no effect; nearly all actives have a fitted effect of over 60% in size
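Screening used a luciferase reporter fused to human ELG1 in HEK293T cells. Luminescence was read on a CCD plate imager after 16 hr exposure and 30 min ONE-Glo incubation.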
ELG1 DNA repair: qHTS screen for small molecules that inhibit ELG1-dependent DNA repair in human embryonic kidney (HEK293T) cells expressing luciferase-tagged ELG1. HEK293T ELG1-luciferase reporter, luminescence, 16 h; DNA damage induced by 5-fluorouridine. Potency, µM (titrated, usually from 46.1 µM), for inactives: at the highest dose activity change, negative = inhibition, actives largely listed as inhibitors. 330,000 tested, 2.3% active. AID 504467, 2011; also: % is scaled to controls: 0 for no effect and ±100 for the full control effect; nearly all actives have a fitted effect of over 55% in size
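Overnight (16 hr) co-exposure of 2,000 cells/well to 5-fluorouridine and compound at 37 °C preceded detection. Luciferase was quantified via ONE-Glo luminescence; loss of signal denotes inhibition.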
FLuc counter: qHTS profiling assay for firefly luciferase inhibitor/activator using purifed enzyme and Km concentrations of substrates (counterscreen for miR-21 project); Luciferin 4-monooxygenase (Photinus pyralis), P08659; purified FLuc, Km substrates, luminescence inhibition; Potency, µM (doses to about 57.5 µM), for the others: top-dose activity change, negative = inhibition, usual class: inhibitors; 360,000 tested, 6.9% active;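 also: plate controls were vehicle for no effect and reference inhibitor for full effect; nearly all actives have a fitted effect of over 55% in size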
Target sequence (P08659 whole entry, looked up): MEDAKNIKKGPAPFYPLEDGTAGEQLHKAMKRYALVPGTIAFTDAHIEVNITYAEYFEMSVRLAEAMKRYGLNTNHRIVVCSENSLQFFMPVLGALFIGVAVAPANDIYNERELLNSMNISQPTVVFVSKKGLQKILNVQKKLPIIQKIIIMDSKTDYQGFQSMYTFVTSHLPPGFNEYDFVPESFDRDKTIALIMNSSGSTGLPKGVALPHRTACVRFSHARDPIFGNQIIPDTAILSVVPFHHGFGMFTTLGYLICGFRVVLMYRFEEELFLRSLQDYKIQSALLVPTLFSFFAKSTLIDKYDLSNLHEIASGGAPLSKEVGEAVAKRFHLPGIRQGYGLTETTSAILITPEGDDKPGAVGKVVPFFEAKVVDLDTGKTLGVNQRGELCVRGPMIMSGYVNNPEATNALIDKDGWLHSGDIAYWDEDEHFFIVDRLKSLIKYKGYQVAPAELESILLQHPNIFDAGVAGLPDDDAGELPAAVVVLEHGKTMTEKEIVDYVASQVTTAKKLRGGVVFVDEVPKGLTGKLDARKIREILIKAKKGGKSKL
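Biochemical qHTS of compounds, final roughly 60 µM downward over six points, against 10 nM purified firefly luciferase using Km concentrations of substrates (10 uM D-luciferin, 10 uM ATP) in Tris acetate pH 7.5 buffer; luminescence output.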
NPC1 prom act: qHTS Assay for NPC1 Promoter Activators | Huh7 NPC1 promoter luciferase reporter, 24 h | Potency, µM (top dose mostly 9.22 µM), inactives show at the highest dose activation, actives largely listed as activators | 320,000 tested, 2.4% active | AID 485313, 2010; also: % of control where 0% means no effect; nearly all actives have a fitted effect of over 60% in size
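In 1536-well qHTS, Huh7 cells harboring an NPC1 promoter–luciferase construct received compound for 24 h; activation was quantified by luminescence following luciferase reagent addition.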
SMN2 splice enh: qHTS Assay for Enhancers of SMN2 Splice Variant Expression; HEK293 SMN2-luciferase splicing reporter, luminescence, 30-36 h; 210,000 tested, 2.8% active; Potency, µM (titrated, usually from 46.1 µM), inactives show top-dose activity change, positive = activation, usual class: activators; AID 1458, 2008; also: % of control where 0% means no effect; nearly all actives have a fitted effect of over 55% in size
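HEK293 cells carry an SMN2 minigene-luciferase reporter in which exon 7 inclusion puts luciferase in frame. Cells were seeded at 2000 cells/well, attached for 10-12 hours, then exposed to compounds for 30-36 hours at 37C before ONE-Glo luminescence.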
Rab9 prom act: qHTS Assay for Rab9 Promoter Activators; Huh7 Rab9 promoter-luciferase reporter, luminescence, 24 h; Potency, µM (doses to about 9.22 µM), for the others: at the top dose activation, negative = inhibition, usual class: activators; 320,000 tested, 2.8% active; also: % of control where 0% means no effect; nearly all actives have a fitted effect of over 60% in size
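Cells were plated at 1500 per well in reduced-serum medium with 10% FBS and left 2 h. Compound in DMSO was then added for 24 h at 37 °C. Reporter signal was read by luminescence after 10 min with luciferase detection reagent.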
The depositor's hits bear a star. Rows were chosen to be rich in hits. Some 9.2% of all compounds tested hit in one or more screens of this group. Calls follow the shape of the dose curve; as a rule, active = well fitted curve in the direction sought with a large enough effect; inconclusive = small, poorly fitted or top-dose-only effect, or another doubt; inactive = no such curve, though single readings can be large; an effect the other way counts as inactive or inconclusive. Potency is read from the fitted curve at half-maximal effect.

For CCOc1ccccc1NC(=O)c1cc(-c2cc(OC)c(OC)c(OC)c2)nc2ccccc12 the results were ELG1 genotox -9.3%, ELG1 DNA repair inconclusive, FLuc counter -0.2%, NPC1 prom act -2.5% and Rab9 prom act 9.3%.
For COc1cc(NC(=O)c2ccc3nsnc3c2)cc(OC)c1OC the results were ELG1 genotox 6.4%, ELG1 DNA repair 21.3%, FLuc counter -4.0%, NPC1 prom act -1.2% and Rab9 prom act 4.2%.
Screening Cc1ccc(NS(=O)(=O)c2cc(NC(=O)c3ccc4c(c3)NC(=O)CS4)ccc2Cl)c(C)c1 returned ELG1 genotox -17.0%, ELG1 DNA repair 23.1µM*, FLuc counter inconclusive, NPC1 prom act -3.9%, SMN2 splice enh -81.4% and Rab9 prom act -5.2%.
`CCOc1cc(/C=C/c2cc(C(=O)O)c3ccccc3n2)ccc1O` gave ELG1 genotox 10.4%, ELG1 DNA repair inconclusive, FLuc counter 4.26µM*, NPC1 prom act 0.9%, SMN2 splice enh 13.0% and Rab9 prom act 2.3%.
Screening CCCCCCCC(=O)OC[C@H](CO)OC(=O)CCCCCCC returned SMN2 splice enh -9.9%.
Screening COc1cccc(Nc2nc(-c3sc(C)nc3C)cs2)c1 returned ELG1 genotox 14.1%, ELG1 DNA repair inconclusive, FLuc counter 19µM*, NPC1 prom act 23.9% and Rab9 prom act 26.4%.
For COc1ccc(Cl)cc1NC(=O)Nc1ccc(C(=O)N2CCCC2)cc1 the results were ELG1 genotox -6.1%, ELG1 DNA repair 12.3%, FLuc counter 21.3µM*, NPC1 prom act 19.9% and Rab9 prom act 18.7%.
For Cc1ccccc1C(=O)Nc1cccc(-c2cn3ccccc3n2)c1 the results were ELG1 genotox -18.1%, ELG1 DNA repair inconclusive, FLuc counter 6.75µM*, NPC1 prom act 0.1%, SMN2 splice enh -3.8% and Rab9 prom act 0.9%.
CC(=O)Nc1ccc(NC(=O)c2ccc(-c3ccccc3Cl)o2)cc1 was read as ELG1 genotox inconclusive, ELG1 DNA repair 7.7%, FLuc counter -18.6%, NPC1 prom act 6.3% and Rab9 prom act inconclusive.
COc1ccccc1-n1cnnc1SCC(=O)Nc1cc(C(C)(C)C)nn1-c1ccccc1 was read as ELG1 genotox -7.3%, ELG1 DNA repair inconclusive, FLuc counter -0.8%, NPC1 prom act 1.3%, SMN2 splice enh -33.9% and Rab9 prom act 1.2%.
For CCOc1nc(NCc2ccco2)nc(Nc2ccccc2F)n1 the results were ELG1 genotox inconclusive, ELG1 DNA repair inconclusive, FLuc counter -16.9%, NPC1 prom act 28.7%, SMN2 splice enh 7.08µM* and Rab9 prom act 29.9%.
Screening COc1ccc(-c2ccc(-c3nnc(-c4cc(OC)ccc4OC)o3)cc2)cc1 returned ELG1 genotox 15.7%, ELG1 DNA repair inconclusive, FLuc counter 0.4%, NPC1 prom act -3.7%, SMN2 splice enh -25.0% and Rab9 prom act 0.9%.
`CCOc1cc(/C=N/N=C/c2ccc(O)c(OCC)c2)ccc1O` gave ELG1 genotox -2.8%, ELG1 DNA repair -9.0%, FLuc counter 2.6%, NPC1 prom act 1.6% and Rab9 prom act 0.7%.
`CCN(CC)C(=O)COc1ccc(-c2ccccc2)cc1` gave ELG1 genotox inconclusive, ELG1 DNA repair inconclusive, FLuc counter 13.5µM*, NPC1 prom act inconclusive, SMN2 splice enh 8.1% and Rab9 prom act inconclusive.
Screening COc1ccc2c(C)c(CC(=O)N3CCN(C(=O)C4COc5ccccc5O4)CC3)c(=O)oc2c1 (stereo unspecified) returned ELG1 genotox -8.4%, ELG1 DNA repair 23.1µM*, FLuc counter 2.5%, NPC1 prom act -4.2% and Rab9 prom act -0.9%.
Screening CCOc1ccc2nc(N3CCCC(C(=O)Nc4ccc(CC)cc4)C3)sc2c1 (stereo unspecified) returned FLuc counter inconclusive and SMN2 splice enh 15.9%.
